Measured values: the supplement of paper PMC8728848
About 410 targets per protein were measured; listed, in parts, are those with the strongest signals and a random draw of the rest.

Experiments:
Assay in all cases: glycan array binding signal (z-score within array); higher = stronger binding
Details in all cases: glycan notation: IUPAC condensed, linker removed
[1] = target: Fuc(a1-2)Gal(b1-4)GlcNAc(b1-2)Man(a1-3)[Fuc(a1-2)Gal(b1-4)GlcNAc(b1-2)Man(a1-6)]Man(b1-4)GlcNAc(b1-4)GlcNAc
Procedure, shortened: (§1)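 Glycan array data came from 3228 arrays in the Consortium for Functional Glycomics database, and only arrays with an available protein sequence were kept. Glycan names were put into IUPAC-condensed notation, and columns mapping to the same glycan were averaged. The binding signal is a within-array Z-score, averaged across arrays of one protein sequence run at different concentrations or buffers and across linkers. A negative Z-score can be read as non-binding.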

[2] = target: Fuc(a1-2)Gal(b1-4)GlcNAc(b1-6)GalNAc
Procedure, shortened: as §1

Fuc(a1-2)Gal6S(b1-4)Glc = target: Fuc(a1-2)Gal6S(b1-4)Glc
Procedure, shortened: as §1

[3] = target: Fuc(a1-2)Gal6S(b1-4)Glc6S
Procedure, shortened: as §1

[4] = target: Fuc(a1-2)[Gal(a1-3)]Gal(b1-4)GlcNAc(b1-2)Man(a1-3)[Fuc(a1-2)[Gal(a1-3)]Gal(b1-4)GlcNAc(b1-2)Man(a1-6)]Man(b1-4)GlcNAc(b1-4)GlcNAc
Procedure, shortened: as §1

[5] = target: Fuc(a1-2)[Gal(a1-3)]Gal(b1-4)GlcNAc(b1-3)[Fuc(a1-2)[Gal(a1-3)]Gal(b1-4)GlcNAc(b1-6)]GalNAc
Procedure, shortened: as §1

[6] = target: Fuc(a1-2)[Gal(a1-3)]Gal(b1-4)GlcNAc(b1-6)GalNAc
Procedure, shortened: as §1

[7] = target: Fuc(a1-2)[Gal(a1-4)]Gal(b1-4)GlcNAc
Procedure, shortened: as §1

[8] = target: Fuc(a1-2)[GalNAc(a1-3)]Gal
Procedure, shortened: as §1

[9] = target: Fuc(a1-2)[GalNAc(a1-3)]Gal(b1-4)Glc
Procedure, shortened: as §1

[10] = target: Fuc(a1-3)[Gal3S(b1-4)]GlcNAc
Procedure, shortened: as §1

[11] = target: Fuc(a1-3)[GalNAc(b1-4)]GlcNAc
Procedure, shortened: as §1

Gal(a1-3)Gal(b1-4)Glc = target: Gal(a1-3)Gal(b1-4)Glc
Procedure, shortened: as §1

Gal(a1-3)GalNAc = target: Gal(a1-3)GalNAc
Procedure, shortened: as §1

[12] = target: Gal(a1-4)Gal(b1-4)GlcNAc(b1-3)Gal(b1-4)Glc
Procedure, shortened: as §1

Gal(b1-3)Gal = target: Gal(b1-3)Gal
Procedure, shortened: as §1

[13] = target: Gal(b1-3)[Fuc(a1-4)]GlcNAc(b1-6)GalNAc
Procedure, shortened: as §1

[14] = target: Gal(b1-4)GlcNAc(b1-2)Man(a1-3)[Gal(b1-4)GlcNAc(b1-2)Man(a1-6)][Gal(b1-4)GlcNAc(b1-4)]Man(b1-4)GlcNAc(b1-4)[Fuc(a1-6)]GlcNAc
Procedure, shortened: as §1

[15] = target: Gal(b1-4)GlcNAc(b1-2)[Gal(b1-4)GlcNAc(b1-4)]Man(a1-3)[Gal(b1-4)GlcNAc(b1-2)Man(a1-6)]Man(b1-4)GlcNAc(b1-4)GlcNAc
Procedure, shortened: as §1

[16] = target: Gal(b1-4)GlcNAc(b1-3)Gal(b1-4)GlcNAc(b1-2)Man(a1-3)[Gal(b1-4)GlcNAc(b1-3)Gal(b1-4)GlcNAc(b1-2)Man(a1-6)]Man(b1-4)GlcNAc(b1-4)[Fuc(a1-6)]GlcNAc
Procedure, shortened: as §1

Gal(b1-4)GlcNAc6P = target: Gal(b1-4)GlcNAc6P
Procedure, shortened: as §1

Gal6S(b1-4)Glc = target: Gal6S(b1-4)Glc
Procedure, shortened: as §1

GalNAc(b1-4)GlcNAc6S = target: GalNAc(b1-4)GlcNAc6S
Procedure, shortened: as §1

GlcA(b1-6)Gal = target: GlcA(b1-6)Gal
Procedure, shortened: as §1

[17] = target: GlcNAc(a1-3)Gal(b1-4)GlcNAc
Procedure, shortened: as §1

[18] = target: GlcNAc(a1-4)Gal(b1-4)GlcNAc(b1-3)Gal(b1-4)[Fuc(a1-3)]GlcNAc(b1-3)Gal(b1-4)[Fuc(a1-3)]GlcNAc
Procedure, shortened: as §1

[19] = target: GlcNAc(a1-6)Gal(b1-4)GlcNAc
Procedure, shortened: as §1

[20] = target: GlcNAc(b1-2)Man(a1-3)[GlcNAc(b1-2)Man(a1-6)]Man(b1-4)GlcNAc(b1-4)[Fuc(a1-6)]GlcNAc
Procedure, shortened: as §1

[21] = target: GlcNAc(b1-3)Gal(b1-4)GlcNAc(b1-3)Gal(b1-4)GlcNAc
Procedure, shortened: as §1

[22] = target: GlcNAc(b1-3)Gal(b1-4)GlcNAc(b1-3)Gal(b1-4)GlcNAc(b1-2)[GlcNAc(b1-3)Gal(b1-4)GlcNAc(b1-3)Gal(b1-4)GlcNAc(b1-6)]Man(a1-6)[GlcNAc(b1-3)Gal(b1-4)GlcNAc(b1-3)Gal(b1-4)GlcNAc(b1-2)Man(a1-3)]Man(b1-4)GlcNAc(b1-4)[Fuc(a1-6)]GlcNAc
Procedure, shortened: as §1

[23] = target: GlcNAc(b1-3)Gal(b1-4)GlcNAc(b1-3)Gal(b1-4)GlcNAc(b1-3)Gal(b1-4)GlcNAc(b1-3)Gal(b1-4)GlcNAc(b1-2)Man(a1-3)[GlcNAc(b1-3)Gal(b1-4)GlcNAc(b1-3)Gal(b1-4)GlcNAc(b1-3)Gal(b1-4)GlcNAc(b1-3)Gal(b1-4)GlcNAc(b1-2)Man(a1-6)]Man(b1-4)GlcNAc(b1-4)GlcNAc
Procedure, shortened: as §1

[24] = target: GlcNAc(b1-4)GlcNAc(b1-4)GlcNAc(b1-4)GlcNAc(b1-4)GlcNAc
Procedure, shortened: as §1

[25] = target: GlcNAc(b1-4)GlcNAc(b1-4)GlcNAc(b1-4)GlcNAc(b1-4)GlcNAc(b1-4)GlcNAc
Procedure, shortened: as §1

[26] = target: GlcNAc6S(b1-3)Gal(b1-4)GlcNAc
Procedure, shortened: as §1

[27] = target: Man(a1-2)Man(a1-2)Man(a1-3)Man
Procedure, shortened: as §1

[28] = target: Neu5Ac(a2-3)Gal(b1-3)GlcNAc(b1-2)[Neu5Ac(a2-3)Gal(b1-3)GlcNAc(b1-4)]Man(a1-6)[Neu5Ac(a2-3)Gal(b1-3)GlcNAc(b1-2)Man(a1-3)]Man(b1-4)GlcNAc(b1-4)GlcNAc
Procedure, shortened: as §1

[29] = target: Neu5Ac(a2-3)Gal(b1-3)GlcNAc(b1-3)Gal(b1-3)GlcNAc
Procedure, shortened: as §1

[30] = target: Neu5Ac(a2-3)Gal(b1-4)GlcNAc(b1-2)Man
Procedure, shortened: as §1

[31] = target: Neu5Ac(a2-3)[GalNAc(b1-4)]Gal(b1-4)GlcNAc(b1-3)GalNAc
Procedure, shortened: as §1

[32] = target: Neu5Ac(a2-6)Gal(b1-4)GlcNAc(b1-2)Man(a1-3)[Man(a1-6)]Man(b1-4)GlcNAc(b1-4)GlcNAc
Procedure, shortened: as §1

[33] = target: Neu5Ac(a2-6)Gal(b1-4)GlcNAc(b1-2)Man(a1-3)[Neu5Ac(a2-3)Gal(b1-4)GlcNAc(b1-2)Man(a1-6)]Man(b1-4)GlcNAc(b1-4)GlcNAc
Procedure, shortened: as §1

[34] = target: Neu5Ac(a2-6)Gal(b1-4)GlcNAc(b1-2)[Neu5Ac(a2-6)Gal(b1-4)GlcNAc(b1-6)]Man(a1-6)[Neu5Ac(a2-6)Gal(b1-4)GlcNAc(b1-2)Man(a1-3)][GlcNAc(b1-4)]Man(b1-4)GlcNAc(b1-4)GlcNAc
Procedure, shortened: as §1

[35] = target: Neu5Ac(a2-6)GalNAc(b1-4)GlcNAc
Procedure, shortened: as §1

[36] = target: Neu5Ac(a2-8)Neu5Ac(a2-3)Gal(b1-3)GalNAc(b1-4)[Neu5Ac(a2-3)]Gal(b1-4)Glc
Procedure, shortened: as §1

[37] = target: Neu5Ac(a2-8)Neu5Ac(a2-3)Gal(b1-3)GalNAc(b1-4)[Neu5Ac(a2-8)Neu5Ac(a2-3)]Gal(b1-4)Glc
Procedure, shortened: as §1

[38] = target: Neu5Ac(a2-8)Neu5Ac(a2-3)[Gal(b1-3)GalNAc(b1-4)]Gal(b1-4)Glc
Procedure, shortened: as §1

[39] = target: Neu5Ac(a2-8)Neu5Ac(a2-8)Neu5Ac(a2-3)Gal(b1-4)Glc
Procedure, shortened: as §1

Neu5Ac(b2-6)GalNAc = target: Neu5Ac(b2-6)GalNAc
Procedure, shortened: as §1

[40] = target: Neu5Gc(a2-3)Gal(b1-3)GlcNAc
Procedure, shortened: as §1

B1: Thrombomodulin Lectin (Mus musculus) (protein)
chain: LSALAKLQPTGSQCVEHECFALFQGPATFLDASQACQRLQGHLMTVRSSVAADVISLLLSQSSMDLGPWIGLQLPQGCDDPVHLGPLRGFQWVTGDNHTSYSRWARPNDQTAPLCGPLCVTVSTATEAAPGEPAWEEKPCETETQGFLCEFYFTASCRVDPIPVREDTKEEEGAGEPPVSPTPGSPTGPPSARPVLDEPRVPITQNPCPPLKECPPCAAPDLEGGPSVFIFPPKIKDVLMISLSPMVTCVVVDVSEDDPDVQISWFVNNVEVHTAQTQTHREDYNSTLRVVSALPIQHQDWMSGKAFACAVNNRALPSPIEKTISKPRGPVRAPQVYVLPPPAEEMTKKEFSLTCMITGFLPAEIAVDWTSNGRTEQNYKNTATVLDSDGSYFMYSKLRVQKSTWERGSLFACSVVHEGLHNHLTTKTISRSLGK
glycan array binding signal (z-score) [1]: 0.621
glycan array binding signal (z-score) [2]: 2.73
glycan array binding signal (z-score) (Fuc(a1-2)Gal6S(b1-4)Glc): 2.72
glycan array binding signal (z-score) [3]: 0.784
glycan array binding signal (z-score) [4]: 2.81
glycan array binding signal (z-score) [5]: 2.22
glycan array binding signal (z-score) [6]: 0.082
glycan array binding signal (z-score) [7]: 0.651
glycan array binding signal (z-score) [8]: 0.693
glycan array binding signal (z-score) [9]: -0.508
glycan array binding signal (z-score) [10]: -0.275
glycan array binding signal (z-score) [11]: 0.174
glycan array binding signal (z-score) (Gal(a1-3)Gal(b1-4)Glc): 0.642
glycan array binding signal (z-score) (Gal(a1-3)GalNAc): -0.598
glycan array binding signal (z-score) [12]: 0.021
glycan array binding signal (z-score) (Gal(b1-3)Gal): 2.2
glycan array binding signal (z-score) [13]: -0.03
glycan array binding signal (z-score) [14]: 0.267
glycan array binding signal (z-score) [15]: 2.75
glycan array binding signal (z-score) [16]: 1.18
glycan array binding signal (z-score) (Gal(b1-4)GlcNAc6P): 2.7
glycan array binding signal (z-score) (Gal6S(b1-4)Glc): -1.09
glycan array binding signal (z-score) (GalNAc(b1-4)GlcNAc6S): 0.18
glycan array binding signal (z-score) (GlcA(b1-6)Gal): 1.32
glycan array binding signal (z-score) [17]: -1.21
glycan array binding signal (z-score) [18]: 0.73
glycan array binding signal (z-score) [19]: 1.09
glycan array binding signal (z-score) [20]: -0.281
glycan array binding signal (z-score) [21]: -0.268
glycan array binding signal (z-score) [22]: 2.07
glycan array binding signal (z-score) [23]: 0.151
glycan array binding signal (z-score) [24]: -1.3
glycan array binding signal (z-score) [25]: 1.17
glycan array binding signal (z-score) [26]: 0.319
glycan array binding signal (z-score) [27]: -0.544
glycan array binding signal (z-score) [28]: 0.153
glycan array binding signal (z-score) [29]: -1.59
glycan array binding signal (z-score) [30]: -1.13
glycan array binding signal (z-score) [31]: 2.15
glycan array binding signal (z-score) [32]: 2.04
glycan array binding signal (z-score) [33]: -0.553
glycan array binding signal (z-score) [34]: 0.307
glycan array binding signal (z-score) [35]: -1.18
glycan array binding signal (z-score) [36]: 1.68
glycan array binding signal (z-score) [37]: -0.913
glycan array binding signal (z-score) [38]: 0.046
glycan array binding signal (z-score) [39]: 3.06
glycan array binding signal (z-score) (Neu5Ac(b2-6)GalNAc): 1.37
glycan array binding signal (z-score) [40]: -0.635
